Most compounds without a hit are left out; they make up all but 3.2% or so of the library.
TRb-SRC2 inh: TRbeta-SRC2 interaction inhibition. P10828. TRbeta-SRC2 peptide binding, fluorescence polarization; receptor liganded with 1 µM T3. Potency, µM (doses to about 106 µM), inactives show top-dose activity change, negative = inhibition, hits mostly inhibitors. actives 0.065% (n = 280,000). AID 1469;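 also: plate controls were bound peptide for no effect and peptide without receptor for full effect; nearly all actives have a fitted effect of over 50% in size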
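A fluorescence polarization screen tested compounds at multiple concentrations against complex formation between 0.6 uM TRb ligand-binding domain and 20 nM Texas Red SRC2 peptide, with 1 uM T3 present; readout after 5 hr.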
Tau fibril FP: inhibitors of human tau fibril formation; K18 P301L tau heparin fibrillization, Alexa594 FP, 6 h; Potency, µM (doses to about 57.7 µM), for the others: top-dose activity, negative = inhibition, usual class: inhibitors; actives 0.39% (n = 280,000); P10636; also: nearly all actives have a fitted effect of over 55% in size
Target sequence (P10636 561-689 P618L limits assumed): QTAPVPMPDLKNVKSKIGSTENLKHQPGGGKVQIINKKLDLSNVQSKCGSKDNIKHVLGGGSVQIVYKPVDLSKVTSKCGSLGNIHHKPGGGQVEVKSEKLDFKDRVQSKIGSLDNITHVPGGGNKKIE
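Human K18 P301L fragment (15 uM unlabeled plus 0.24 uM Alexa 594-labeled) in 100 mM sodium acetate pH 7 with compound, aggregation induced by 20 uM heparin for 6 hr at 37 C. ThT (30 uM) added for 1 hr, then Alexa 594 FP read.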
Tau ThT inhib: blocks human tau fibril formation measured by thioflavin T. P10636. recombinant tau K18 P301L, heparin-induced fibrillization, ThT fluorescence. Potency, µM (top dose mostly 57.4 µM), without a hit: top-dose activity, negative = inhibition, actives largely listed as inhibitors. actives 2.1% (n = 270,000). AID 1460; also: nearly all actives have a fitted effect of over 55% in size
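Using a mix of unlabeled (15 uM) and Alexa 594-labeled (0.24 uM) tau K18 P301L, heparin-triggered fibrillization over 6 hr at 37 C was scored by ThT fluorescence.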
RGS12 GoLoco inh: inhibitors of human Gai1-RGS12 GoLoco interaction (red fluorophore); P63096; Gai1:RGS12 GoLoco peptide FP, rhodamine, 10 min; Potency, µM (titrated, usually from 61.6 µM), for the others: top-dose activity, negative = inhibition, usual class: inhibitors; actives 0.44% (n = 230,000); active = well fitted inhibition curve with a large enough effect, not every such curve was filed as active; inactive = no such curve, though single readings can be large or run the other way; also: nearly all actives have a fitted effect of over 30% in size
Target sequence (P63096 whole entry, looked up): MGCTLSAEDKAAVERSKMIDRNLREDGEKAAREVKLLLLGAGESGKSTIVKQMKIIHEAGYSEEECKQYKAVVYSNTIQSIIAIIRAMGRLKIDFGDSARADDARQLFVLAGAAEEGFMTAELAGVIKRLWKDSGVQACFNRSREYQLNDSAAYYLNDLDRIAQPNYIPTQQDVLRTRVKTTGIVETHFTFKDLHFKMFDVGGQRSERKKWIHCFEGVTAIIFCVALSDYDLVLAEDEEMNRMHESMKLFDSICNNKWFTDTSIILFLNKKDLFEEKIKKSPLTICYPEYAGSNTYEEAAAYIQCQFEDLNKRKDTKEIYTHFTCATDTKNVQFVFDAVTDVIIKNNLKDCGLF
TR SRC2 fluor cs: alters Texas Red total fluorescence, flagging assay interference. TRb/SRC2 Texas Red total fluorescence interference. Potency, µM (highest dose often 106 µM), for the others: at the top dose fluorescence change, negative = quenching. actives 0.29% (n = 280,000); active = well fitted curve in either direction with a large enough effect; inconclusive = small, poorly fitted or top-dose-only effect
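Human TRb ligand-binding domain at 0.6 uM with 20 nM Texas Red SRC2 peptide in Tris buffer containing 1 uM T3 and 5% DMSO, incubated with compound 5 h at ambient temperature. Total fluorescence (555/632 nm) calculated as parallel + 2 × perpendicular.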
Tau fluor cs: counter-screen for tau fibril formation inhibitors; tau K18 P301L (four-repeat tau fragment) Alexa594 fluorescence, heparin fibrillization; Potency, µM (highest dose often 57.7 µM), for the others: top-dose activity change, negative = decrease; actives 0.93% (n = 280,000); AID 1463; also: nearly all actives have a fitted effect of over 55% in size
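Human K18 P301L tau (15 uM unlabeled plus 0.24 uM Alexa 594-labeled, final) in 100 mM sodium acetate pH 7 was mixed with compound and 20 uM heparin and incubated 6 hr at 37 C.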
* = called active by the depositor; ! = repeats disagree; [ ] = remark or other dose. Unless noted, calls follow the shape of the dose curve; as a rule, active = well fitted curve in the direction sought with a large enough effect; inconclusive = small, poorly fitted or top-dose-only effect, or another doubt; inactive = no such curve, though single readings can be large; an effect the other way counts as inactive or inconclusive. Unless noted, % is scaled to controls: 0 for no effect and ±100 for the full control effect; potency is read from the fitted curve at half-maximal effect.

`CCCCN(CCCNC(=O)c1cc(Nc2ccc(OC)cc2OC)nc2ccccc12)Cc1ccccc1` gave TRb-SRC2 inh 5%, Tau fibril FP 15%, Tau ThT inhib inconclusive, TR SRC2 fluor cs -3% and Tau fluor cs 10µM*[quencher].
`Cc1ccc(C)n1-c1nnc(N2CCCC(C(=O)NCc3ccccc3)C2)s1` (stereo not drawn) gave TRb-SRC2 inh -1%, Tau fibril FP -9%, Tau ThT inhib inconclusive, TR SRC2 fluor cs -2% and Tau fluor cs -18%.
For Cc1ccc(Sc2c(C(=O)NCc3ccccc3C)[nH]c3ccccc23)cc1 the results were TRb-SRC2 inh -3%, Tau fibril FP -3%, Tau ThT inhib -8%, TR SRC2 fluor cs -1% and Tau fluor cs -8%.
For COc1ccccc1C(=O)Nc1ccc2nc(SCC(=O)N(C)c3ccccc3)sc2c1 the results were TRb-SRC2 inh 4%, Tau fibril FP -15%, Tau ThT inhib -5%, TR SRC2 fluor cs 7% and Tau fluor cs -16%.
For Cc1nc2c(C(=O)NC(C)c3ccccc3)cnn2c(C)c1Cc1ccccc1 (stereo not drawn) the results were TRb-SRC2 inh 0%, Tau fibril FP 0%, Tau ThT inhib inconclusive, TR SRC2 fluor cs -1% and Tau fluor cs -16%.
`O=C(O)C(Cc1ccccc1)N1C(=O)/C(=C/c2cccc3ccccc23)SC1=S` (stereo not drawn) gave TRb-SRC2 inh 11%, Tau fibril FP -6%, Tau ThT inhib 20µM*, RGS12 GoLoco inh -13%, TR SRC2 fluor cs -4% and Tau fluor cs -16%.
Screening Nc1cccc(Oc2c(F)c(F)c(Oc3cccc(N)c3)c(F)c2F)c1 returned TRb-SRC2 inh -1%, Tau fibril FP inconclusive, Tau ThT inhib inconclusive, RGS12 GoLoco inh 2%, TR SRC2 fluor cs -2% and Tau fluor cs 6.3µM*[quencher].
Cc1nc(C)c(-c2ccc(SCC(=O)Nc3ccccc3F)nn2)s1 was read as TRb-SRC2 inh 8%, Tau fibril FP -5%, Tau ThT inhib inconclusive, TR SRC2 fluor cs 0% and Tau fluor cs -16%.
CC/C=C\C/C=C\C/C=C\C/C=C\C/C=C\C/C=C\CCC(=O)O was read as TRb-SRC2 inh 5%, Tau fibril FP inconclusive, Tau ThT inhib 16µM*!, RGS12 GoLoco inh -5%, TR SRC2 fluor cs -5% and Tau fluor cs -1%.
For C=C(C)C(=O)c1cccs1 the results were TRb-SRC2 inh 12%, Tau fibril FP -3%, Tau ThT inhib -3%, RGS12 GoLoco inh 4%, TR SRC2 fluor cs -3% and Tau fluor cs -8%.
Screening O=c1c(-c2cc(O)c(O)c(O)c2)coc2cc(O)c(O)c(O)c12 returned TRb-SRC2 inh 14%, Tau fibril FP 7.1µM*, Tau ThT inhib 3.5µM*, RGS12 GoLoco inh -14%, TR SRC2 fluor cs -9% and Tau fluor cs inconclusive.
`COc1ccc(Cn2c(CCC(=O)Nc3cc(OC)c(OC)c(OC)c3)nc3cccnc32)cc1` gave TRb-SRC2 inh -2%, Tau fibril FP 9%, Tau ThT inhib -8%, TR SRC2 fluor cs -3% and Tau fluor cs -27%.
Screening Cc1nn(-c2ccccc2)c(N)c1N=Nc1ccc2ccccc2c1 returned TRb-SRC2 inh 2%, Tau fibril FP 1%, Tau ThT inhib 5µM*, RGS12 GoLoco inh 8%, TR SRC2 fluor cs -2% and Tau fluor cs 16µM*[quencher].
COc1ccccc1Cc1nc2ccccc2nc1SCC(=O)N(C)c1ccc(F)cc1 was read as TRb-SRC2 inh -3%, Tau fibril FP -4%, Tau ThT inhib -10%, TR SRC2 fluor cs -1% and Tau fluor cs -10%.
`COC(=O)C1=C(C)N(Cc2ccc(C)cc2)C(=O)/C1=C\c1cc(OC)c(OC)c(OC)c1` gave TRb-SRC2 inh 8%, Tau fibril FP -8%, Tau ThT inhib inconclusive, RGS12 GoLoco inh -2%, TR SRC2 fluor cs -2% and Tau fluor cs -16%.
For COc1ccc(C(=O)NCCNc2ccccc2[N+](=O)[O-])cc1 the results were TRb-SRC2 inh 6%, Tau fibril FP -5%, Tau ThT inhib 8.9µM*, RGS12 GoLoco inh -3%, TR SRC2 fluor cs -11% and Tau fluor cs -13%.
Screening Oc1ccc2ccccc2c1C=NC12CN3CCN(CN(C3)C1)C2 returned TRb-SRC2 inh inconclusive, Tau fibril FP inconclusive, Tau ThT inhib 20µM*, RGS12 GoLoco inh -14%, TR SRC2 fluor cs -24% and Tau fluor cs inconclusive.
Cc1cc2c(cc1C)CSC(c1c(O)ccc3ccccc13)SC2 was read as TRb-SRC2 inh -1%, Tau fibril FP 22µM*, Tau ThT inhib inconclusive, RGS12 GoLoco inh -3%, TR SRC2 fluor cs 0% and Tau fluor cs 7.9µM*[quencher].
`O=C(Cn1c(=O)ccc2cc(S(=O)(=O)N3CCCC3)ccc21)Nc1ccccc1` gave TRb-SRC2 inh 4%, Tau fibril FP -13%, Tau ThT inhib 1%, TR SRC2 fluor cs 4% and Tau fluor cs -2%.
Screening On1c2c(c3c4nonc4ccc31)CCCC2 returned TRb-SRC2 inh 2%, Tau fibril FP inconclusive, Tau ThT inhib 7.9µM*, RGS12 GoLoco inh -4%, TR SRC2 fluor cs 4% and Tau fluor cs inconclusive.
`N#CC1=C(N)n2c(s/c(=C\c3cccs3)c2=O)=C(C#N)C1c1cccs1` (stereo not drawn) gave TRb-SRC2 inh 5%, Tau fibril FP -7%, Tau ThT inhib inconclusive, TR SRC2 fluor cs -6% and Tau fluor cs -28%.
Screening COC(=O)C1(C(=O)OC)C/C=C\C/C=C\c2ccccc2C1C[N+](=O)[O-] (stereo not drawn) returned TRb-SRC2 inh 2%, Tau fibril FP -2%, Tau ThT inhib 2%, RGS12 GoLoco inh 1%, TR SRC2 fluor cs 0% and Tau fluor cs -2%.

Source: PubChem (National Center for Advancing Translational Sciences (NCATS))
